Measured values from PubChem BioAssay (NCI).
The panel holds about 83,000 compounds, 20% with a hit somewhere; the sample as a whole holds those more often.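 Negative percent growth values reflect cell death: -40 means 40% of the cells present at the start died, and -100 means all died.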 Activity calls are given as the source filed them. How the source made its calls: active means growth percent below 10; inactive means the rest.

System: HL-60(TB) leukemia
Assay: NCI-60 one-dose screen, 48 h (100 = growth as untreated, 0 = no growth, -100 = all killed)
Details: 10 µM unless noted

Structure (SMILES) | growth
COc1ccc(-c2nn(-c3cccc(NC(=O)Nc4cc(C(F)(F)F)cc(C(F)(F)F)c4)c3)cc2-c2ccncc2)cc1Cl | -25.4% (active)
COc1cc(C(=O)/C=C/c2c(-c3ccc(F)cc3)nc3ncccn23)cc(OC)c1OC | 30.9% (inactive)
CCS(=O)(=O)N1CCN(c2ccc(Nc3ncc(C(N)=O)c(NC4CC4)n3)cc2)CC1 | 71.2% (inactive)
COc1ccc2c(c1)[nH]c(=O)c1c3cccc(F)c3cn21 | 11.2% (inactive)
